In PubChem BioAssay AID1345085 (National Center for Advancing Translational Sciences (NCATS), 2018):
Records with an inconclusive call do not appear. Active and inactive are the calls of the source. The call rests on the fitted dose curve; in most records, active means well fitted cell-killing curve with a large enough effect; inconclusive means small, poorly fitted or top-dose-only effect, or effect the other way; inactive means no such curve, though single readings can be large or run the other way.

Tested on: CASKI
Assay: Confirmatory qHTS for gynecologic anti-cancer compounds from libraries of approved drugs and bioactive compounds; further: nearly all actives have a fitted effect of over 55% in size
Details: gynecologic cancer cell panel viability, ATPlite luminescence, 48 h; series mostly up to 57.6 µM
Procedure, shortened: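 Seeding 1,000 cells per well preceded overnight (16 h) attachment, after which 48 h drug treatment across 57.5 uM–0.977 nM (11 points) was applied. Remaining cellular ATP, detected by ATPlite luminescence, defined IC50.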
Potency means the concentration at half of the fitted maximal effect.

Compound | Potency
CN1CCCC(n2nc(Cc3ccc(Cl)cc3)c3ccccc3c2=O)CC1 (centres undefined) | inactive
C[C@]12CCC(=O)C=C1[C@@H]1C[C@@H]1[C@H]1[C@@H]3[C@@H]4C[C@@H]4[C@@]4(CCC(=O)O4)[C@@]3(C)CC[C@@H]12 | inactive
COc1cc2nccc(Oc3ccc(NC(=O)Nc4cc(C)on4)c(Cl)c3)c2cc1OC | 27.3 µM (active)
O=C(CCCCCCC(=O)Nc1ccccc1)NO | 12.2 µM (active)
CC[C@]1(O)C[C@H]2CN(CCc3c([nH]c4ccccc34)[C@@](C(=O)OC)(c3cc4c(cc3OC)N(C=O)[C@H]3[C@@](O)(C(=O)OC)[C@H](OC(C)=O)[C@]5(CC)C=CCN6CC[C@]43[C@@H]65)C2)C1 | inactive
CC(C)n1nc(-c2cc3cc(O)ccc3[nH]2)c2c(N)ncnc21 | 8.63 µM (active)
CC[C@@]1(O)C(=O)OCc2c1cc1n(c2=O)Cc2c-1nc1ccccc1c2/C=N/OC(C)(C)C | 0.153 µM (active)
CC(Oc1cc(-n2cnc3ccc(CN4CCN(C)CC4)cc32)sc1C(N)=O)c1ccccc1C(F)(F)F (centres undefined) | 13.7 µM (active)
CCCCc1oc2ccc(NS(C)(=O)=O)cc2c1C(=O)c1ccc(OCCCN(CCCC)CCCC)cc1 | 27.3 µM (active)
Cc1nc(Nc2n[nH]c3c2CN(C(=O)NC(CN(C)C)c2ccccc2)C3(C)C)c2sccc2n1 (centres undefined) | 3.06 µM (active)
COc1cc2c(c(OC)c1OC)-c1ccc(OC)c(=O)cc1[C@@H](NC(C)=O)CC2 | inactive
COc1c(C)c2c(c(O)c1C/C=C(\C)CCC(=O)O)C(=O)OC2 | inactive
CCS(=O)(=O)c1cccc(-c2cc(C(=O)NC3CCN(C)CC3)c(C)c3[nH]c4ncc(C)cc4c23)c1 | 4.76 µM (active)
CN(C)CC/C=C1\c2ccccc2COc2ccccc21 | inactive
Cc1ccc(C(N)=O)cc1Nc1nccc(-c2cn(C(C)C)c3cnccc23)n1 | 17.2 µM (active)
Cc1[nH]c2ccccc2c1CCNCc1ccc(/C=C/C(=O)NO)cc1 | 0.611 µM (active)
COc1cccc2c1C(=O)c1c(O)c3c(c(O)c1C2=O)C[C@@](O)(C(=O)CO)C[C@@H]3O[C@H]1C[C@H](N)[C@H](O[C@@H]2CCCCO2)[C@H](C)O1 | 17.2 µM (active)

Compound | Potency
COc1cc(Nc2c(C#N)cnc3cc(OCCCN4CCN(C)CC4)c(OC)cc23)c(Cl)cc1Cl | 24.3 µM (active)
Cc1csc(NC(=O)c2sc3nc4c(c(C(F)(F)F)c3c2N)CCC4)n1 | 5.44 µM (active)
CCCCc1nc2cc(/C=C/C(=O)NO)ccc2n1CCN(CC)CC | 4.85 µM (active)
CN(C)C1CCN(C(=O)c2ccc(NC(=O)Nc3nc(N4CCOCC4)nc(N4CCOCC4)n3)cc2)CC1 | 0.273 µM (active)
NC(=O)c1cnc(-c2ccc(C3(N)CCC3)cc2)c(-c2ccccc2)c1 | 21.7 µM (active)
Cc1c(NC(=O)OCC2COCCN2)cn2ncnc(Nc3ccc4c(cnn4Cc4cccc(F)c4)c3)c12 (centres undefined) | 19.3 µM (active)
NCCOc1cc(C(=O)Nc2cc(OCCN)c3ccccc3n2)nc(C(=O)Nc2cc(OCCN)c3ccccc3n2)c1 | 30.6 µM (active)
COc1cc(Nc2ncc3c(n2)-c2ccc(Cl)cc2C(c2c(F)cccc2OC)=NC3)ccc1C(=O)O | 19.3 µM (active)
OC[C@H]1O[C@@H](n2cnc3c(=S)nc[nH]c32)[C@H](O)[C@@H]1O | 4.85 µM (active)
COc1cc(N2CCC(N)CC2)ccc1Nc1ncc(Cl)c(-c2c[nH]c3ccccc23)n1 | 24.3 µM (active)
CN1CCN(c2cccc(Nc3nc4c(-c5ccc(S(C)(=O)=O)cc5)cccn4n3)c2)CC1 | inactive
Cc1ccc(NC(=O)c2ccc(CN3CCN(C)CC3)cc2)cc1Nc1nccc(-c2cccnc2)n1 | inactive
Nc1cccc(-c2cc3c(Oc4cccc(O)c4)ncnc3[nH]2)c1 | 7.69 µM (active)
C=CC(=O)Nc1cc2c(Nc3ccc(F)c(Cl)c3)ncnc2cc1OCCCN1CCOCC1 | 27.3 µM (active)
CC(C)(C)C(=O)OCOP(=O)(COCCn1cnc2c(N)ncnc21)OCOC(=O)C(C)(C)C | inactive
COc1ccccc1N1CCN(CC(O)COc2cccc3ccccc23)CC1 (centres undefined) | inactive
O=C(NOCC1CC1)c1ccc(F)c(F)c1Nc1ccc(I)cc1Cl | 21.7 µM (active)
